Screening results (PubChem BioAssay)
Only some compounds are listed: those with a hit (about 7% of all), similar ones and a draw of the others.
rCAG binder-1: molecules binding r(CAG) RNA repeats; r(CAG) RNA repeat, TO-PRO-1 dye displacement fluorescence; inhibition, % at 3 µM; actives 1.3% (n = 370,000); AID 651821;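 active = inhibition above the plate cutoff, the mean of all test compounds on that plate plus 3 SD, cut at about 35% in these data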;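 also: higher means more dye released from RNA so lower well fluorescence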
AHR act: activates the human aryl hydrocarbon receptor | activation, % at 5 µM | P35869 | actives 2.5% (n = 320,000) | AID 2796 | AHR-responsive luciferase reporter cells, luminescence; in the data active = activation above about 47%
ADAM10 inh: ADAM10 inhibition, QFRET primary screen; inhibition, % at 7 µM; recombinant ADAM10, EDANS/DABCYL FRET peptide cleavage, 3 h; AID 720582; O14672; actives 0.62% (n = 370,000);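 active = inhibition above a per-campaign cutoff equal to the mean of compounds falling between control-based bounds plus 3 SD, cut at about 20% in these data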
KLK7 zymogen act: activators of human kallikrein-7 zymogen; purified proKLK7, EDANS-DABCYL substrate fluorescence; 100% is mature enzyme control, 0% vehicle; activation, % at 7 µM; AID 652039; actives 0.9% (n = 370,000); P49862;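 active = activation above the mean of all tested compounds plus 3 SD, computed per campaign excluding outliers beyond control limits, cut at about 13% in these data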
Target sequence (P49862 whole entry, looked up): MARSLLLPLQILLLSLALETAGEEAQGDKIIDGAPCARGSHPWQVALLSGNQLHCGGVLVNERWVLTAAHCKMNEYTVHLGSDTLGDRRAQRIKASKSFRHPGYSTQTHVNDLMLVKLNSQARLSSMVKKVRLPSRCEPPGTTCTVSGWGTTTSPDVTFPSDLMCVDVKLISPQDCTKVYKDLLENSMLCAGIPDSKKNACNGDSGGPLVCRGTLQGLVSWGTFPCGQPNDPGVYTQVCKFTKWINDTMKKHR
ADAM17 inh: ADAM17 inhibition, QFRET primary screen; recombinant ADAM17, EDANS/DABCYL FRET peptide cleavage; inhibition, % at 6.95 µM; actives 0.83% (n = 370,000);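 active = inhibition above the mean of compounds lying between control limits plus 3 SD, set per campaign, cut at about 8.5% in these data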
GRIN3A LBD mod: NR3A (human) ligand-binding domain modulation | NR3A LBD differential scanning fluorimetry, Tm shift; 0% = protein alone, 100% = glycine-bound protein | Tm shift relative to glycine control, % at 25 µM | actives 2.5% (n = 340,000);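 active = melting temperature shift of at least 10% of the positive control shift, at one fixed dose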
rCAG binder conf: r(CAG) RNA repeat binding, confirmation. shares compounds with rCAG binder-1. TO-PRO-1 dye displacement fluorescence. inhibition, % at 3 µM. actives 70% (n = 4,300). AID 652065;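 active = inhibition above a per-plate cutoff, the mean inhibition of sample wells plus 3 SD, cut at about 35% in these data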;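 also: loss of TO-PRO-1 fluorescence as compound displaces dye from 1x1 AA loop RNA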
dCAG dye counter: counter-screen for rCAG RNA binders: DNA CAG dye complex inhibitors; shares compounds with rCAG binder-1; d(CAG) DNA oligo TO-PRO-1 dye displacement, fluorescence; inhibition, % at 3 µM; actives 94% (n = 4,300);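 active = inhibition above its plate's cutoff, the mean test-well inhibition plus 3 SD, cut at about 4.8% in these data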;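 also: hits displace the dye from DNA and so lower well fluorescence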
dCAG dye DR: disrupts DNA CAG TO-PRO-1 complex in dose response | shares compounds with rCAG binder-1 | DNA CAG/GTC duplex TO-PRO-1 dye displacement fluorescence | IC50, µM | actives 20% (n = 250) | AID 686960; in the data active = IC50 below about 10 µM
dCAG TOPRO ctr: counter-screen for rCAG binders: DNA CAG TO-PRO-1 complex inhibitors, late stage; d(CAG) DNA duplex TO-PRO-1 dye displacement, fluorescence; IC50, µM; actives 80% (n = 30); shares compounds with rCAG binder-1
rCAG binder-2: binds r(CAG) RNA repeats in late stage dose response; shares compounds with rCAG binder-1; r(CAG) RNA TO-PRO-1 dye displacement, fluorescence; IC50, µM; actives 100% (n = 30)
Each line names hits and unclear results; the compound was inactive in the other large screens (follow-up assays come after a bar, where shown). Unless noted, no rule for the calls is given here.

O=C(NCCc1c[nH]c2ccccc12)OCc1cn(-c2ccc(Cl)cc2)nn1	none (no result: AHR act, GRIN3A LBD mod)
COCCNC(=O)c1onc(CSc2ccccn2)c1C(=O)NCCOC	none
CC1(NC(=O)CSc2nnc(-c3c[nH]c4ccccc34)n2C2CC2)CCS(=O)(=O)C1 (stereo not given)	none
CC(C)(C)c1cccc(N/C(=C\C(=O)c2ccccc2)c2ccccc2)c1	none (no result: AHR act, GRIN3A LBD mod)
O=c1nc(Nc2cccc(Cl)c2)oc2cc(Cl)oc(=O)c12	rCAG binder-1 44 | rCAG binder conf 56 | dCAG dye counter 16 | dCAG dye DR 8.5
CC(C)C[C@@H]1COc2cc(N3CCCC3)ccc2S(=O)(=O)N1	none (no result: AHR act, GRIN3A LBD mod)
O=C1C/C(=C/NCc2ccccc2)C(=O)N1	none
CCC[C@H]1[C@@H](OC(=O)NCc2ccc(C(F)(F)F)cc2)CC[C@@]23CCCN2C(=O)CCC[C@@H]13	none (no result: rCAG binder-1, AHR act, KLK7 zymogen act, GRIN3A LBD mod)
O=C(COc1ccccc1/C=C1\SC(=S)NC1=O)Nc1ccc(F)cc1	rCAG binder-1 39.0, GRIN3A LBD mod 13.7 | rCAG binder conf 71.0 | dCAG dye counter 31.6 | dCAG dye DR inactive | dCAG TOPRO ctr 2.79 | rCAG binder-2 1.06
O=C(Cc1ccccc1)N/N=C/c1cc(Br)cs1	none
CC1(C)CC(C(CC(=O)N2CCCC2)Cc2ccccc2)CCO1 (stereo not given)	rCAG binder-1 41.5 | rCAG binder conf inactive | dCAG dye counter inactive
CCOC(=O)[C@]12CCCCC/C=C\1N(CCc1ccc(Cl)cc1)C(=O)[C@H]2CC(=O)NCc1cccc(C(F)(F)F)c1	none (no result: AHR act, GRIN3A LBD mod)
O=S(=O)(Nc1nccs1)c1ccc(NCc2cc(Br)cc(Br)c2O)cc1	rCAG binder-1 58 | rCAG binder conf 41 | dCAG dye counter 14
Cc1nnc(-c2cccc(Br)c2)c2cn(-c3cccc(Br)c3)nc12	none
O=[N+]([O-])c1ccc2[nH]cc(S(=O)(=O)N3CCN(c4cccc(Cl)c4)CC3)c2c1	rCAG binder-1 43.1, GRIN3A LBD mod 27.1 | rCAG binder conf 37.2 | dCAG dye counter 20.1
CN(C)c1ccc(Nc2ccc([N+](=O)[O-])cn2)cc1	none
COCc1cn(-c2ccc3c(c2)[C@]2(CC(=O)N(C)C2c2ccccc2)C(=O)N3CC(C)C)nn1 (stereo not given in full)	none (no result: AHR act, GRIN3A LBD mod)
COc1ccc2c(C)cc(SCC(=O)NC3CCCC3)nc2c1	none
CCCCc1c(O)nc(SCC(=O)Nc2cccc3ccccc23)n(-c2ccccc2OC)c1=O	rCAG binder-1 35.1 | rCAG binder conf inactive | dCAG dye counter 7.8
O=C(COc1ccccc1F)N1N=C(c2cccs2)CC1c1ccco1 (stereo not given)	none (no result: AHR act)
O=C1OCCN1C(=O)[C@H]1[C@H](c2ccccc2)C(c2ccc(F)cc2)=NN1c1ccc(Br)cc1	none (no result: AHR act)
Cc1ccc(C(=O)Nc2nc(-c3ccco3)c(-c3ccco3)s2)o1	rCAG binder-1 73.2 (no result: AHR act) | rCAG binder conf inactive | dCAG dye counter 8.1
Cc1ccc(-c2csc(NC(=O)CSc3nnc4c(n3)[nH]c3ccccc34)n2)cc1	rCAG binder-1 35.1, GRIN3A LBD mod 21.4 | rCAG binder conf inactive | dCAG dye counter 18.0
NC(Cc1ccc(C(F)(F)F)cc1)c1csc(NC(=O)Nc2ccccc2)n1 (stereo not given)	rCAG binder-1 35.0 (no result: AHR act, GRIN3A LBD mod) | rCAG binder conf inactive | dCAG dye counter 7.5
CCOC(=O)c1ccc(NC(=S)N(Cc2cccnc2)Cc2ccco2)cc1	none
NCc1csc(NC(=O)Nc2cccc(C(F)(F)F)c2)n1	rCAG binder-1 53.4 (no result: AHR act, GRIN3A LBD mod) | rCAG binder conf 50.5 | dCAG dye counter 10.8 | dCAG dye DR inactive
C[C@@H]1CCN(C2CC2)S(=O)(=O)c2ccc(N3CCC[C@@H]3CO)cc2O1	none (no result: AHR act, GRIN3A LBD mod)
CCOc1cc(/C=C(\CC(=O)O)c2nc3ccccc3s2)ccc1OCC(=O)Nc1cccc(C(F)(F)F)c1	rCAG binder-1 67 (no result: AHR act) | rCAG binder conf 53 | dCAG dye counter 18
CC1CC(C)CN(C(=O)CCC(=O)Nc2nnc(C3CCCCC3)s2)C1 (stereo not given)	none
O=C(O)c1cc(-c2ccc3ccccc3c2)nc2ccc(F)cc12	rCAG binder-1 37.5 | rCAG binder conf inactive | dCAG dye counter inactive
COc1ccc(/C=C2\SC(=S)N(C(Cc3ccccc3)C(=O)O)C2=O)cc1 (stereo not given)	rCAG binder-1 65 (no result: AHR act) | rCAG binder conf 71 | dCAG dye counter 34 | dCAG dye DR inactive
FC(F)(F)c1ccccc1Cc1c(-c2ccco2)nc2c3ccccc3ccn12	none (no result: AHR act, GRIN3A LBD mod)
Cc1cc(NS(=O)(=O)c2ccc(NC(=O)COc3c(C)cc(Br)cc3C)cc2)no1	rCAG binder-1 71 | rCAG binder conf 63 | dCAG dye counter 26
CCOC(=O)c1c(C)n(S(=O)(=O)c2ccc(C)cc2)c2ccc(O)c(C(=O)O)c12	rCAG binder-1 65.9 | rCAG binder conf 64.1 | dCAG dye counter 27.4
O=C(CSc1nnc(-c2ccc(Cl)cc2)n1Cc1ccco1)Nc1ccc(S(=O)(=O)Nc2nccs2)cc1	rCAG binder-1 76.9 (no result: AHR act, GRIN3A LBD mod) | rCAG binder conf 68.6 | dCAG dye counter 32.0
CN(Cc1ccc(F)cc1)C(=O)c1cccc(NS(=O)(=O)c2ccccc2)c1	none
C[C@@H]1CN(c2ccc(N3CCN(C(=O)OC(C)(C)C)C[C@@H]3C)cc2C#N)C[C@H](C)O1	none (no result: AHR act, GRIN3A LBD mod)
CC(C)C(N)c1csc(NC(=O)Nc2ccc(OC(F)(F)F)cc2)n1 (stereo not given)	rCAG binder-1 40.1 (no result: AHR act, GRIN3A LBD mod) | rCAG binder conf inactive | dCAG dye counter inactive
O=C(O)C(Cc1ccccc1)N1C(=O)/C(=C/C=C/c2ccco2)SC1=S (stereo not given)	rCAG binder-1 90 (no result: AHR act) | rCAG binder conf 92 | dCAG dye counter 68
Cc1ccc(Nc2nnc(SC/C(O)=C(\C#N)c3nc4ccccc4[nH]3)s2)c(C)c1	rCAG binder-1 38.7, AHR act 55.0, GRIN3A LBD mod 12.9 | rCAG binder conf 41.5 | dCAG dye counter 16.4
COc1cc(/C=C(\CC(=O)O)c2nc3ccccc3s2)ccc1OCC(=O)Nc1ccccc1F	rCAG binder-1 59 (no result: AHR act) | rCAG binder conf 62 | dCAG dye counter 23
O=C(NCCCO)c1ccc2nc(-c3ccco3)c(-c3ccco3)nc2c1	none (no result: AHR act)
